Shown are actives, neighbours in structure and some others; about 1.8% of the full set was active somewhere.
GC-B act – human GC-B receptor activators, primary screen, HEK293 GC-B cells, cGMP TR-FRET, EC30 CNP; Atrial natriuretic peptide receptor 2 (Homo sapiens), P20594; 0% at EC30 CNP, 100% saturating CNP; activation, % at 10 µM; AID 1920062, 2024; 370,000 compounds, 0.11% hits;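 active = activation at 10 µM reaching about 35% in either raw or pattern-adjusted values, limit read from the data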
Myeloid diff 2 – induction of myeloid progenitor differentiation, primary screen, cell-based, flow cytometry, MLPCN library | ER-HoxA9 myeloid progenitors, lysozyme-GFP differentiation | calls only at 10 µM | 360,000 compounds, 1% hits | AID 624256, 2012;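 active = normalized GFP-positive differentiation at or above the plate's own cutoff, the solvent-only control mean plus 3 SD; inconclusive = no clear call, values can overlap the other calls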;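 note: cells exposed to compound for four days before flow analysis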
GC-A act – GC-A stimulated cGMP production enhancers – HEK293 GC-A cells, cGMP TR-FRET, EC30 ANP, primary screen; Atrial natriuretic peptide receptor 1 (Homo sapiens), P16066; 0% at EC30 ANP, 100% saturating ANP; activation, % at 10 µM; 370,000 compounds, 0.14% hits; AID 1671463, 2021; in the data active = activation above about 40%
Granule exo inh – LAMP-1 surface exposure blockers, TALL-104 cells – cell-based, flow cytometry, MLPCN library, primary screen; TALL-104 LAMP-1 surface exposure; cells stimulated with thapsigargin and PMA; inhibition, % at 10 µM; 360,000 compounds, 0.66% hits;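 active = inhibition above about 55%, limit read from the data; inconclusive = no clear call, values can overlap the other calls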
Myeloid diff CP1 – inducers of myeloid progenitor differentiation, confirmation, cell-based, GFP/Mac1 flow cytometry, cherry pick 01. shares compounds with Myeloid diff 2. ER-HoxA9 myeloid progenitors, GFP/Mac1 double-positive flow. calls only. 2,300 compounds, 2% hits. AID 651706, 2012;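 active = share of green or green-and-red cells above 9 and 9% in run 1 or 4 and 3% in run 2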
GFP autofluor – counter-screen for myeloid differentiation promoters: compound fluorescence. shares compounds with Myeloid diff 2. 2,300 compounds, 7.4% hits. fluorescence response, % (test concentration not listed). ER-HoxA9 myeloid progenitors, no estrogen, GFP autofluorescence flow cytometry; vehicle wells 0%, positive control 100%. AID 651707;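 active = over 5% cells positive for green fluorescent reporter, or over 2% positive for both it and APC stain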;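 note: range taken on the double positive population between DMSO and positive control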
* = called active by the depositor.

What do the screens show for `COc1cccc(NC(=O)CN(C)C(=O)CCNC(=O)c2ccc(Br)cc2)c1`?
GC-B act: -1.6; Myeloid diff 2: inactive; GC-A act: -2.1; Granule exo inh: 5.6

What do the screens show for `Cc1noc(C)c1C(=O)OCC(=O)Nc1ccccc1SCC#N`?
GC-B act: 0.0; Myeloid diff 2: active; GC-A act: 2.7; Granule exo inh: 2.4; Myeloid diff CP1: inactive; GFP autofluor: 56.9*

How did CCOC(=O)c1c(C)[nH]c(C)c1C(=O)COC(=O)/C=C/c1ccccc1[N+](=O)[O-] do in these assays?
GC-B act: -1.0; Myeloid diff 2: active; GC-A act: -0.1; Granule exo inh: -0.6; Myeloid diff CP1: inactive; GFP autofluor: 0.2

What do the screens show for `CN1C2=NC(c3ccc4ccccc4c3)CC(=O)N2/C(=C\c2ccccc2)C1c1ccccc1C(F)(F)F` (stereo not given)?
GC-B act: -18.6; GC-A act: -14.1

How did Cc1cc(OCC[N+]2(C)CCCCC2)nc2ccccc12 do in these assays?
GC-B act: -3.4; Myeloid diff 2: inactive; GC-A act: -3.0; Granule exo inh: -6.3; Myeloid diff CP1: inactive; GFP autofluor: 0.0

What do the screens show for `N#Cc1c(NC(=O)CCn2cnc3ccccc3c2=O)oc(-c2ccccc2)c1-c1ccccc1`?
GC-B act: -10.3; Myeloid diff 2: inactive; GC-A act: -8.3; Granule exo inh: -2.0; Myeloid diff CP1: inactive; GFP autofluor: 0.0

What do the screens show for `O=C(NC1CC1)c1cccc(NC(=O)c2cnn(-c3ccccc3)n2)c1`?
GC-B act: -0.8; Myeloid diff 2: active; GC-A act: -0.4; Granule exo inh: 3.4; Myeloid diff CP1: inactive; GFP autofluor: 4.5

What do the screens show for `CC(C)c1nnc(NC(=O)Cn2nc(-c3ccc4c(c3)OCCO4)ccc2=O)s1`?
GC-B act: -3.0; Myeloid diff 2: active; GC-A act: -10.8; Granule exo inh: -1.4; Myeloid diff CP1: inactive; GFP autofluor: 0.0

Results for Cc1c(P(=S)(c2ccccc2)c2ccccc2)[n+]2ccccc2n1CCc1ccccc1 ?
GC-B act: -3.2; Myeloid diff 2: inactive; GC-A act: -0.8; Granule exo inh: 13.5

Results for CSCCC(c1nc2ccccc2[nH]1)n1c(/C=C/c2ccc(F)c(F)c2)nc2ccccc21 (stereo not given) ?
GC-B act: -20.0; Myeloid diff 2: inactive; GC-A act: -19.7; Granule exo inh: 6.0

What do the screens show for `COc1ccc(Nc2nc3ccccc3s2)cc1`?
GC-B act: -2.9; Myeloid diff 2: inactive; GC-A act: 1.7; Granule exo inh: -2.9

How did Cc1ccc(NC(=O)CN(C)C(=O)c2cc(-c3ccco3)nc3ccccc23)cc1 do in these assays?
GC-B act: 1.3; Myeloid diff 2: inactive; GC-A act: -4.1; Granule exo inh: -3.9; Myeloid diff CP1: inactive; GFP autofluor: 0.3

How did COc1ccc2nc(N3C(=O)/C(=C/c4ccccc4)NC3=S)sc2c1 do in these assays?
GC-B act: -0.3; Myeloid diff 2: inactive; GC-A act: -4.6; Granule exo inh: 0.4; Myeloid diff CP1: inactive; GFP autofluor: 7.0*

What do the screens show for `COc1ccccc1CN1CC(C(=O)N(C)CCc2ccccn2)CCC1=O` (stereo not given)?
GC-B act: 4.8; Myeloid diff 2: inactive; GC-A act: 2.2; Granule exo inh: 44.7

What do the screens show for `CC(COc1cccc(F)c1)CN1CCC(C(O)(c2ccccc2)c2ccccc2)CC1` (stereo not given)?
GC-B act: -4.2; GC-A act: -11.6

How did C(=C\c1ccccn1)/c1ccccn1 do in these assays?
GC-B act: -1.1; Myeloid diff 2: inactive; GC-A act: 0.8; Granule exo inh: -1.2; Myeloid diff CP1: inactive; GFP autofluor: 0.3

How did NNC(=O)c1ccc(CSc2cccc3cccnc23)cc1 do in these assays?
GC-B act: 1.2; Myeloid diff 2: inactive; GC-A act: -5.1; Granule exo inh: -1.2; Myeloid diff CP1: inactive; GFP autofluor: 0.3

How did CN(c1ccc(C(=O)N/N=C/c2cccc([N+](=O)[O-])c2)cc1)S(=O)(=O)c1ccccc1 do in these assays?
GC-B act: 9.7; Myeloid diff 2: inactive; GC-A act: 3.9; Granule exo inh: 28.1; Myeloid diff CP1: inactive; GFP autofluor: 0.0

Results for COc1cc(NC(=O)COC(=O)/C=C/c2ccccc2Cl)cc(OC)c1 ?
GC-B act: -1.6; Myeloid diff 2: inactive; GC-A act: 2.2; Granule exo inh: 0.9; Myeloid diff CP1: inactive; GFP autofluor: 0.0

How did COc1ccc2ccccc2c1C=Nn1c(-c2cc(-c3ccccc3)n[nH]2)n[nH]c1=S do in these assays?
GC-B act: -19.6; GC-A act: -1.3

Results for CC(C)C(NS(=O)(=O)c1ccccc1F)C(=O)N1CCc2ccccc2C1 (stereo not given) ?
GC-B act: -4.7; Myeloid diff 2: inactive; GC-A act: 1.4; Granule exo inh: -4.6

What do the screens show for `OCCN(Cc1ccccc1)Cc1ccc(F)c(F)c1`?
GC-B act: -3.7; Myeloid diff 2: inactive; GC-A act: -0.5; Granule exo inh: -5.1; Myeloid diff CP1: inactive; GFP autofluor: 0.0

What do the screens show for `CC(C)(C)c1ccc(S(=O)(=O)NCCOCC(F)(F)C(F)F)cc1`?
GC-B act: 6.0; Myeloid diff 2: active; GC-A act: 5.6; Granule exo inh: 1.0; Myeloid diff CP1: inactive; GFP autofluor: 0.0

Results for COC(=O)c1ccccc1NC(=O)C1CCC(=O)N1S(=O)(=O)c1ccc(C)cc1 (stereo not given) ?
GC-B act: 2.5; Myeloid diff 2: inactive; GC-A act: -6.2; Granule exo inh: -1.0; Myeloid diff CP1: inactive; GFP autofluor: 0.0

Results for OC1CCNC(=S)N1c1ccccc1 (stereo not given) ?
GC-B act: -2.0; Myeloid diff 2: active; GC-A act: -4.3; Granule exo inh: -2.9; Myeloid diff CP1: inactive; GFP autofluor: 0.3

How did Cc1cc(/C=C(\C#N)C(=O)O)c(C)n1CC(C)C do in these assays?
GC-B act: -0.2; Myeloid diff 2: active; GC-A act: 1.9; Granule exo inh: -2.0; Myeloid diff CP1: inactive; GFP autofluor: 0.6

How did CCN1C(=O)C(=O)c2cc(C)ccc21 do in these assays?
GC-B act: -11.1; Myeloid diff 2: inactive; GC-A act: -0.8; Granule exo inh: -2.6

How did COc1ccccc1CNC(c1ccccc1)c1ccccc1 do in these assays?
GC-B act: -12.4; Myeloid diff 2: inactive; GC-A act: -28.9; Granule exo inh: 12.7

How did COc1cccc(Cn2cnc3c(N)c(C)c(C)cc32)c1 do in these assays?
GC-B act: -4.2; Myeloid diff 2: inactive; GC-A act: -1.6; Granule exo inh: 0.0; Myeloid diff CP1: inactive; GFP autofluor: 0.0

How did COc1ccc(S[C@]2(C(=O)N3CCN(C(C)=O)CC3)CC(=O)N(C(=O)Nc3ccc(C)c(Cl)c3)[C@@H]2c2ccc(OC)cc2)cc1 do in these assays?
GC-B act: 7.6; GC-A act: 3.9
